Source: ChEMBL document CHEMBL4513146, “CO-ADD screening of Karazin Kharkiv National University (Ukraine) compounds”
Measured potencies and affinities stand elsewhere.

system: Staphylococcus aureus; conditions: Concentration 32 ug.mL-1;; ASSAY_TEST Inhibition of Bacterial Growth; detection method Absorption (OD600); MEDIA CAMHB; plate type 384well; NBS; CORNING #3640; time 18 hr

SMILES	Inhibition [%]
Cc1cc(C)cc(Nc2nc(C)cc3nn(CC(=O)Nc4ccc(F)cc4F)c(=O)n23)c1	11.96
COc1ccc(NC(=O)C(C)Sc2nnc3c(=O)n(-c4ccccc4)ccn23)cc1 (centres undefined)	4.59
COc1ccc(-c2cc3c4nn(CC(=O)Nc5cccc(C)c5)c(=O)n4ccn3n2)cc1	1.22
Cc1c(Cl)cccc1NC(=O)CSc1nc2ccccc2n2c(C)nnc12	7.92
Cc1nnc2ccc(S(=O)(=O)N(Cc3ccccc3)c3ccc(Cl)cc3)cn12	1.7
CCCCc1ccc(NC(=O)Cn2nc3c(N4CCSCC4)nc4ccccc4n3c2=O)cc1	10.09
COc1ccc(NC(=O)Cn2nc3ccc(SCc4ccc(Cl)cc4)nn3c2=O)cc1Cl	-4.58
CCOc1ccc(-n2ccn3c(=O)n(CC(=O)Nc4ccc(Br)cc4)nc3c2=O)cc1	-12.91
Cc1ccc(-c2ccc3nnc(CCC(=O)NCc4ccc(C(C)C)cc4)n3n2)cc1C	2.18
COc1ccccc1NC(=O)Cn1nc2c3cc(-c4ccc(C)c(C)c4)nn3ccn2c1=O	6.99
Cc1cc2nn(CC(=O)Nc3ccc(Cl)cc3)c(=O)n2c(Nc2ccc(F)c(C)c2)n1	4.83
CC(C)Cn1c(=O)c2sccc2n2c(=O)n(Cc3ccccc3Cl)nc12	2.13
COc1ccccc1N1CCN(C(=O)Cn2nc3ccc(-c4ccccc4)nn3c2=O)CC1	-11.69
CC(C)Cn1c(=O)c2sccc2n2c(=O)n(Cc3cccc(Br)c3)nc12	8.88
COc1ccc(NC(=O)Cn2nc3c4cc(-c5ccc(C)c(C)c5)nn4ccn3c2=O)c(OC)c1	-8.81
CCC(C)NC(=O)Cn1nc2ccc(SCc3ccc(Cl)cc3)nn2c1=O (centres undefined)	7.31
COc1ccc(C)cc1NC(=O)Cn1nc2c(N3CCSCC3)nc3ccccc3n2c1=O	9.36
Cc1ccc(NC(=O)Cn2nc3c(Sc4cccc(F)c4)nccn3c2=O)cc1F	12.19
COc1ccc(-c2cc3c4nn(CC(=O)NCc5ccccc5Cl)c(=O)n4ccn3n2)cc1	8.73
Cc1cc(C)cc(Nc2nc(C)cc3nn(CC(=O)Nc4cc(F)cc(F)c4)c(=O)n23)c1	7.68

SMILES	Inhibition [%]
COc1cccc(-n2ccn3c(-c4ccc([N+](=O)[O-])cc4)nnc3c2=O)c1	5.77
O=C(Cn1nc2ccc(-c3ccccc3)nn2c1=O)Nc1ccc(F)cc1	1.63
Cc1ccc(-n2ccn3c(=O)n(Cc4ccccc4)nc3c2=O)cc1C	5.93
Cn1c(=O)c2sccc2n2c(=O)n(Cc3cccc(Br)c3)nc12	14.17
O=C(Cn1nc2c(N3CCSCC3)nc3ccccc3n2c1=O)Nc1ccc(Br)cc1	-2.29
COc1cccc(CN(c2ccc(C)c(F)c2)S(=O)(=O)c2ccc3nncn3c2)c1	-7.58
O=C(CSc1nnc2c(=O)n(Cc3ccc(F)cc3)ccn12)NCC1CCCO1 (centres undefined)	8.21
O=C(Cn1nc2c(SCc3ccccc3)nccn2c1=O)NC1CCCC1	-2.71
O=S(=O)(c1cccn2c(SCc3c(F)cccc3Cl)nnc12)N1CCCC1	5.67
Cc1cc(C)cc(NC(=O)Cn2nc3ccc(SCc4ccc(Cl)cc4)nn3c2=O)c1	-7.67
O=c1n(Cc2ccc3c(c2)OCO3)nc2c(S(=O)(=O)N3CCCCC3)cccn12	10.75
CCOC(=O)c1ccccc1NC(=O)Cn1nc2c(Oc3cccc(C)c3C)nccn2c1=O	5.11
Cc1ccc(Sc2nccn3c(=O)n(CC(=O)Nc4ccc(C)c(Cl)c4)nc23)c(C)c1	6.61
Cc1cc2nn(CC(=O)NC(C)C)c(=O)n2c(-c2ccc(C(F)(F)F)cc2)n1	-8.3
COc1ccc(-c2cc3c4nn(CC(=O)Nc5cccc(OC)c5)c(=O)n4ccn3n2)cc1	-3.02
CSc1ccc(CNC(=O)Cn2nc3c(Oc4ccc(C)cc4)nccn3c2=O)cc1	-14.59
CCOC(=O)c1ccc(NC(=O)Cn2nc3c(SCc4ccc(Cl)cc4)nccn3c2=O)cc1	-2.95
COc1ccc(NC(=O)c2ccc3nn(CC(=O)Nc4cccc(OC)c4)c(=O)n3c2)cc1	15.63
COc1cc(NC(=O)Cn2nc3ccc(-c4ccc(Cl)cc4)nn3c2=O)cc(OC)c1	-2.47
